PubChem BioAssay (NCI)
This is part of a sample that, as a whole, favours compounds with a hit. Of some 83,000 tested, about 20% had one in any assay.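 The endpoint reported here, percent growth, reads 100 for growth as untreated, 0 for no net growth and -100 for all cells dead.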 Calls of active or inactive are those of the source. How the source made its calls: active means growth percent below 10; inactive means the rest.

What was measured:
Experiment in all cases: NCI-60 one-dose screen, 48 h (100 = growth as untreated, 0 = no growth, -100 = all killed)
Details in all cases: 10 µM unless noted
NCI-H23 lung = system: NCI-H23 lung
NCI-H226 lung = system: NCI-H226 lung
NCI-H322M lung = system: NCI-H322M lung
HOP-62 NSCLC = system: HOP-62 NSCLC
NCI-H460 lung = system: NCI-H460 lung
HOP-92 NSCLC = system: HOP-92 NSCLC
NCI-H522 lung = system: NCI-H522 lung
A549/ATCC NSCLC = system: A549/ATCC NSCLC
786-0 renal = system: 786-0 renal
COLO 205 colon = system: COLO 205 colon
DU-145 prostate = system: DU-145 prostate
MALME-3M melanoma = system: MALME-3M melanoma
MDA-MB-231 breast = system: MDA-MB-231 breast
RXF 393 renal = system: RXF 393 renal
SF-268 CNS = system: SF-268 CNS
SF-295 CNS = system: SF-295 CNS
SF-539 CNS = system: SF-539 CNS
UACC-257 melanoma = system: UACC-257 melanoma
M14 melanoma = system: M14 melanoma

Measured: growth

CCc1c(Nc2ccccc2C)nc(N)[nH]c1=O
inactive: NCI-H23 lung 117% | NCI-H226 lung 103% | NCI-H322M lung 103% | HOP-62 NSCLC 100% | NCI-H460 lung 108% | HOP-92 NSCLC 93.7% | NCI-H522 lung 99% | A549/ATCC NSCLC 114% | 786-0 renal 109% | COLO 205 colon 109% | DU-145 prostate 111% | MALME-3M melanoma 102% | MDA-MB-231 breast 114% | RXF 393 renal 112% | SF-268 CNS 101% | SF-295 CNS 105% | SF-539 CNS 103% | UACC-257 melanoma 115% | M14 melanoma 106%

OCCN1CCN(c2nc(Nc3ccc(-c4nc5ccccc5[nH]4)cc3)c3cn[nH]c3n2)CC1
active: NCI-H23 lung -75.6% | NCI-H322M lung -89.8% | HOP-62 NSCLC -93.2% | NCI-H460 lung -85.4% | HOP-92 NSCLC -83.4% | NCI-H522 lung -85.6% | A549/ATCC NSCLC -91.9% | 786-0 renal -88.5% | COLO 205 colon -81.4% | DU-145 prostate -87.1% | MALME-3M melanoma -74.2% | MDA-MB-231 breast -77% | RXF 393 renal -93.6% | SF-268 CNS -80.9% | SF-295 CNS -96% | SF-539 CNS -85.4% | UACC-257 melanoma -89% | M14 melanoma -78.3%
inactive: NCI-H226 lung 106%

O=C1/C(=C/c2ccccc2O)N=C2SCCCN12
inactive: NCI-H23 lung 80.9% | NCI-H226 lung 97.2% | NCI-H322M lung 97.5% | HOP-62 NSCLC 88.4% | NCI-H460 lung 103% | HOP-92 NSCLC 80.9% | NCI-H522 lung 79.7% | A549/ATCC NSCLC 101% | 786-0 renal 98.8% | COLO 205 colon 99.9% | DU-145 prostate 103% | MALME-3M melanoma 95.1% | MDA-MB-231 breast 78.8% | RXF 393 renal 112% | SF-268 CNS 99.5% | SF-295 CNS 98.6% | SF-539 CNS 95.4% | UACC-257 melanoma 103% | M14 melanoma 102%

c1ccc2[nH]c(-c3ccc(Nc4nc(N5CCCC5)nc5[nH]ncc45)cc3)nc2c1
active: NCI-H23 lung -11.3% | NCI-H322M lung 6.53% | HOP-62 NSCLC -36.6% | NCI-H460 lung -44.3% | HOP-92 NSCLC -56.4% | NCI-H522 lung -54.7% | A549/ATCC NSCLC -42.4% | 786-0 renal -92.4% | COLO 205 colon -75.9% | DU-145 prostate -6.9% | MALME-3M melanoma -71.5% | MDA-MB-231 breast -48.5% | RXF 393 renal -81.5% | SF-268 CNS -7.79% | SF-295 CNS -63.3% | SF-539 CNS -68.1% | UACC-257 melanoma -90.5% | M14 melanoma -78%
inactive: NCI-H226 lung 98.9%

CC(=O)c1cc(C(=O)c2ccc3c(c2)Sc2ccccc2N3)n2ccccc12
active: NCI-H460 lung 2.97% | NCI-H522 lung -28.9% | COLO 205 colon -55.4% | DU-145 prostate 1.94% | RXF 393 renal 7.01% | SF-295 CNS 8.93% | SF-539 CNS -38.3%
inactive: NCI-H23 lung 24.1% | NCI-H226 lung 32.5% | NCI-H322M lung 24.5% | HOP-62 NSCLC 21.8% | HOP-92 NSCLC 46.1% | A549/ATCC NSCLC 10.8% | 786-0 renal 22.5% | MALME-3M melanoma 53.1% | MDA-MB-231 breast 17.9% | SF-268 CNS 29.7% | UACC-257 melanoma 51.4% | M14 melanoma 20.1%

O=c1ccccc(-c2ccc(-c3ccco3)cc2)c1O
active: HOP-62 NSCLC 6.97% | NCI-H460 lung 2.15% | SF-539 CNS -2.44% | UACC-257 melanoma 0.169% | M14 melanoma -2.99%
inactive: NCI-H23 lung 19.1% | NCI-H226 lung 21.7% | NCI-H322M lung 21.6% | HOP-92 NSCLC 60.1% | NCI-H522 lung 27.3% | A549/ATCC NSCLC 13.3% | 786-0 renal 10.6% | COLO 205 colon 26.3% | DU-145 prostate 19.7% | MALME-3M melanoma 15.1% | MDA-MB-231 breast 40.2% | RXF 393 renal 43.9% | SF-268 CNS 11% | SF-295 CNS 20.5%

O=C(/C=C/c1ccc(C(F)(F)F)cc1)Nc1ccc(C=C2c3ccccc3C(=O)c3ccccc32)cc1
inactive: NCI-H23 lung 49.2% | NCI-H226 lung 67.8% | NCI-H322M lung 97.3% | HOP-62 NSCLC 78.8% | NCI-H460 lung 62.3% | HOP-92 NSCLC 55.6% | NCI-H522 lung 20.8% | A549/ATCC NSCLC 44.6% | 786-0 renal 62.1% | COLO 205 colon 66.5% | DU-145 prostate 72.4% | MALME-3M melanoma 76.6% | MDA-MB-231 breast 77.3% | RXF 393 renal 68.4% | SF-268 CNS 67.3% | SF-295 CNS 59.2% | SF-539 CNS 83.5% | UACC-257 melanoma 35.1% | M14 melanoma 59.1%

Cc1nc(Nc2ccc(F)c(Cl)c2)sc1C(=O)O
inactive: NCI-H23 lung 15.7% | NCI-H226 lung 26.9% | NCI-H322M lung 54.3% | HOP-62 NSCLC 27.3% | NCI-H460 lung 18.1% | A549/ATCC NSCLC 12.9% | 786-0 renal 19.6% | DU-145 prostate 28.2% | MALME-3M melanoma 30.8% | RXF 393 renal 15.4% | SF-268 CNS 29.3% | SF-295 CNS 15.2% | SF-539 CNS 24.4% | M14 melanoma 19.2%
active: HOP-92 NSCLC -23.8% | NCI-H522 lung -9.27% | COLO 205 colon 5.72% | MDA-MB-231 breast -19.8% | UACC-257 melanoma 4.37%
